Screening data from PubChem.
Shown are actives, neighbours in structure and some others; about 8% of the full set was active somewhere.
KB-3-1 cytotox: qHTS assay for MDR1-selective chemotherapeutics: Primary screen using the parental adenocarcinoma cell KB-3-1. KB-3-1 viability, CellTiter-Glo ATP luminescence, 72 h. Potency, µM (series often up to 46.1 µM), most hits filed as cytotoxic. 1.4% of 400,000 active. AID 1347075, 2019; also: % is scaled to controls: 0 for no effect and ±100 for the full control effect; nearly all actives have a fitted effect of over 60% in size
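Multi-concentration cytotoxicity screen in KB-3-1 cells grown in DMEM lacking phenol red with 10% FBS. After 72 h at 37 °C with compound, ATP-dependent luminescence was recorded.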
MCF10A rerep: A quantitative high throughput screen for small molecules that induce DNA re-replication in MCF 10a normal breast cells; MCF 10A DNA re-replication, Hoechst nuclear intensity, 48 h; Potency, µM (highest dose often 46.1 µM), for the others: at the highest dose activity, positive = re-replication, most hits filed as activators; 2.9% of 350,000 active; AID 624296, 2012; also: % of control where 0% means no effect; nearly all actives have a fitted effect of over 50% in size
HT1080 IDH1KD tx: qHTS for induction of synthetic lethality in tumor cells producing 2HG: qHTS for the HT-1080-IDH1KD cell line; HT-1080 IDH1 knockdown viability, ATP luminescence, 48 h; Potency, µM (titrated, usually from 46.1 µM), inactives show at the top dose activity, negative = toxicity, usual class: cytotoxic; 2% of 360,000 active;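 also: 0% = DMSO wells and -100% = cell-free medium wells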
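IDH1KD HT-1080 cells, 750/well, RPMI + 5% FBS; compound pinned after 2 h settling; 48 h, 37 °C; CellTiter-Glo luminescence; % activity normalised to DMSO and no-cell wells; curves fitted, classed by r2 and efficacy.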
SW480 rerep: A quantitative high throughput screen for small molecules that induce DNA re-replication in SW480 colon adenocarcinoma cells; 1.8% of 340,000 active; Potency, µM (highest dose often 46.1 µM), for the others: at the highest dose re-replication activation, most hits filed as activators; SW480 DNA re-replication, Hoechst DNA content imaging, 48 h; also: % of control where 0% means no effect; nearly all actives have a fitted effect of over 55% in size
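Per well, 250 cells were exposed to pinned compound for 48 hr. Nuclear DNA was visualised with Hoechst (40 min, 37 C) and total object intensity recorded by fluorescence scanning.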
HT1080-NT tox: qHTS for induction of synthetic lethality in tumor cells producing 2HG: qHTS for the HT-1080-NT fibrosarcoma cell line | 1.6% of 360,000 active | AID 686970, 2013 | Potency, µM (highest dose often 46.1 µM), for inactives: top-dose activity, negative = less viability, most hits filed as cytotoxic | HT-1080-NT fibrosarcoma viability, CellTiter-Glo ATP luminescence, 48 h;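 also: NT is the 2HG producing partner of a matched IDH1 knockdown line; 0% = DMSO-treated cells and -100% = media-only wells without cells; nearly all actives have a fitted effect of over 55% in size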
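HT-1080-NT fibrosarcoma cells (2HG-overproducing), 750 cells/well in RPMI with 5% FBS, dosed after 2 h and incubated 48 h at 37C. CellTiter-Glo luminescence normalized to DMSO and no-cell wells; concentration-response curves fitted and classed.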
KB-V1 MDR tox: qHTS assay for MDR1-selective chemotherapeutics: Primary screen using the drug-selected MDR subline cells KB-V1; KB-V1 MDR cells viability, CellTiter-Glo, 72 h; Potency, µM (titrated, usually from 46.1 µM), most hits filed as cytotoxic; 3.4% of 400,000 active; also: % is scaled to controls: 0 for no effect and ±100 for the full control effect; nearly all actives have a fitted effect of over 60% in size
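In this primary screen, KB-V1 cells overexpressing P-gp are incubated with library compounds (lowest to highest concentration) for 72 h at 37 degrees C before a luminescent ATP viability read.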
* = called active by the depositor; i = inactive; ? = inconclusive; · = not tested or not shown; [ ] = remark or other dose. Calls follow the shape of the dose curve; as a rule, active = well fitted curve in the direction sought with a large enough effect; inconclusive = small, poorly fitted or top-dose-only effect, or another doubt; inactive = no such curve, though single readings can be large; an effect the other way counts as inactive or inconclusive. Potency is read from the fitted curve at half-maximal effect.

SMILES | KB-3-1 cytotox | MCF10A rerep | HT1080 IDH1KD tx | SW480 rerep | HT1080-NT tox | KB-V1 MDR tox
COc1ccccc1N1CCN(/N=C/c2ccc(Cl)c([N+](=O)[O-])c2)CC1 | i | 11.7% | -8.4% | -8.6% | 2.5% | i
O=C(Nc1nc2c(F)cc(F)cc2s1)c1ccc([N+](=O)[O-])o1 | 10.3µM* | 11.6µM* | -1.9% | 9.2µM* | -16.0% | i
O=C(NCCCN1CCOCC1)c1ccc(Sc2ccc(F)cc2)c([N+](=O)[O-])c1 | i | -6.5% | 2.2% | -10.4% | 2.8% | 23.1µM*
Cc1ccc(/C=N/Nc2ccc3ccccc3n2)o1 | i | 21.7% | -23.2% | ? | -28.6% | 8.2µM*
COc1ccc(C(=O)Nc2ccccc2C(=O)N/N=C/c2ccncc2)cc1OC | ? | 2.4% | 25.9µM* | -82.5% | 25.9µM* | ?
Cc1ccc2cc(CN(CCN3CCCC3)C(=O)Nc3ccccc3)c(=O)[nH]c2c1C | i | -0.9% | ? | -3.3% | ? | i
Cc1cccc(N2CCN(C(=O)c3cccc(-n4c(C)nc5cccnc54)c3)CC2C)c1 (stereo not given) | i | · | · | · | · | i
Cc1ccccc1OCCSc1nc2ccc(NC(=O)c3ccccc3)cc2s1 | ? | · | · | · | · | i
CCOCCCN(CCC#N)S(=O)(=O)c1ccc(S(=O)(=O)N2CCCC2)cc1 | i | 5.3% | 3.9% | 0.6% | 1.4% | 25.9µM*
CN(C)CCNC(=O)c1cccc2nc3c(ccc4ccccc43)nc12 | 7.31µM* | -7.9% | ? | ? | ? | 20.6µM*
COC(=O)[C@@]12C[C@@H](CC(=O)NCc3ccc(C)o3)C(=O)N(Cc3ccc4c(c3)OCO4)C1=CCC(C)(C)C2 | i | · | ? | · | ? | ?
CC(Sc1nnc(-c2ccco2)n1-c1ccccc1)C(=O)NCC1CCCO1 (stereo not given) | i | 3.8% | 9.8% | -2.8% | 6.3% | 20.6µM*
CCOC(=O)c1c(C)oc2c1C(=O)c1ccccc1C2=O | ? | 27.9% | 4.7% | 3.66µM* | 2.0% | i
CN(C(=O)CSC1=NCCS1)c1ccccc1 | i | 7.5% | 13.5% | 1.1% | 17.0% | i
O=C(CN1CCN(C/C=C/c2ccccc2)CC1)Nc1cc([N+](=O)[O-])ccc1Cl | ? | 13.7% | -2.5% | 10.1% | -8.6% | 23.1µM*
COc1ccc(CC(=O)NCC2CCCCC2)cc1OC | i | 0.8% | -7.4% | 5.8µM* | 11.4% | i
Cc1noc2ncnc(NCc3ccc(Cl)cc3)c12 | i | · | · | · | · | i
COC(=O)c1sccc1NC(=S)N1CCCCC1 | i | 0.1% | -1.3% | 1.4% | -4.5% | i
COc1ccc(-n2c(-c3ccc(Br)cc3)c[n+]3c2CCc2ccccc2-3)cc1 | 2.59µM* | 18.4µM* | 16.4µM* | 6.3% | ? | i
Cc1ccc(C(=O)COC(=O)COc2ccccc2[N+](=O)[O-])s1 | i | -5.9% | 10.8% | -4.4% | 18.3% | i
COc1ccccc1CCn1cnc(Cc2cccc(F)c2)c1C(C)C | ? | · | ? | · | ? | 18.4µM*
O=C(O)c1cccc(CN2C(=O)S/C(=C/c3cccc([N+](=O)[O-])c3)C2=O)c1 | i | ? | 16.4µM* | ? | ? | i
CCCOc1ccc(/C=C/C(=O)Nc2ccc([N+](=O)[O-])cc2)cc1 | 7.31µM* | 14.6µM* | -3.7% | 3.4% | 13µM* | 25.9µM*
CS(=O)(=O)c1ccc(Nc2nc(C(N)Cc3ccc(C(F)(F)F)cc3)cs2)cc1 (stereo not given) | ? | · | ? | · | 18.4µM* | ?
N#CC1=C(N)NC(SCC(=O)c2ccc(Br)cc2)=C(C#N)C12CCCCC2 | ? | ? | -28.7% | ? | -6.4% | 16.4µM*
SMILES | KB-3-1 cytotox | MCF10A rerep | HT1080 IDH1KD tx | SW480 rerep | HT1080-NT tox | KB-V1 MDR tox
COC(=O)CSC1=C(C#N)C(c2cccc(F)c2)CC(=O)N1 (stereo not given) | 16.4µM* | ? | ? | ? | 14.6µM* | ?
Oc1ccc(Br)cc1/C=N/Nc1nc(N2CCCCC2)nc(N2CCOCC2)n1 | ? | 12.0% | -2.5% | 20.6µM* | -1.6% | i
CCN(C(=O)c1nn(-c2ccc(OC)c(Cl)c2)c(=O)c2c1c1ccccc1n2C)c1cccc(C(F)(F)F)c1 | i | · | · | · | · | ?
O=C(NNS(=O)(=O)c1ccccc1[N+](=O)[O-])c1cccc(Cl)c1 | i | 0.8% | 11.8% | 0.517µM* | 15.3% | i
Cc1ccnc(NC(=O)c2ccc3[nH]c(=O)c(=O)[nH]c3c2)c1 | i | -3.8% | 5.6% | ? | 8.1% | i
CCN(Cc1ccccc1)c1ccc(/C=C(\C#N)c2ccccn2)cc1 | i | 20.6µM* | -7.3% | 17.6% | -11.4% | ?
CN(C)CC1CCC/C(=C/c2ccc(Cl)cc2)C1=O (stereo not given) | ? | 18.4µM* | ? | ? | -15.6% | ?
Cc1ccc(-c2nc(N3CCOCC3)sc2C(=O)N2CCOCC2)cc1 | i | 0.3% | 2.6% | -6.5% | 12.3% | i
COC(=O)[C@@]12C[C@@H](CC(=O)NCC3CCCCC3)C(=O)N(Cc3ccc4c(c3)OCO4)C1=CCC(C)(C)C2 | ? | · | ? | · | ? | 20.6µM*
CCN(CC)CCNC(=O)c1cc(-c2ccc(Br)s2)nc2ccccc12 | i | ? | ? | ? | 18.4µM* | ?
Cc1cc2nc(C3CCCCC3)c(Cc3cccc(Cl)c3)n2c(C)c1Br | i | · | -1.7% | · | 12.6% | i
C/C(=N\NC(=O)c1nnn(-c2nonc2N)c1CN(C)c1ccccc1)c1ccccn1 | 5.8µM* | ? | ? | 7.5% | ? | ?
Cc1nc(NC(=O)CSc2nnc(N)s2)c(Cl)cc1Cl | i | 4.9% | 9.6% | 0.6% | 21.6% | ?
C/C(=N\N1C(=O)c2ccccc2NC1c1ccco1)c1ccccc1O (stereo not given) | ? | 4.11µM* | ? | ? | ? | ?
